# Only some compounds are listed: those with a hit (about 6.2% of all), similar ones and a draw of the others.
# FMDV antiviral – blocks foot and mouth disease virus. FMDV antiviral cell-based qHTS. Potency, µM (series often up to 57.9 µM), for the others: top-dose activity change, negative = inhibition, actives largely listed as inhibitors. 410,000 tested, 1.2% active. AID 1159524; calls by dose curve; tested in HEK293T cells; note: read-out not given here; potency is the fitted concentration of half-maximal effect; nearly all actives have a fitted effect of over 45% in size
# Lassa entry inh – blocks Lassa virus binding to or entry into cells; Lassa virus pseudotype entry inhibition, cell reporter; Potency, µM (top dose mostly 37.9 µM), inactives show top-dose activity change, negative = inhibition, most hits filed as inhibitors; 300,000 tested, 1.2% active; AID 540256; calls by dose curve; tested in HEK293 cells; note: potency is the fitted concentration of half-maximal effect; nearly all actives have a fitted effect of over 50% in size
# Marburg entry inh – Marburg virus entry inhibition; Marburg virus pseudotyped entry inhibition, cell reporter; Potency, µM (titrated, usually from 37.8 µM), for the others: at the highest dose activity change, negative = inhibition, hits mostly inhibitors; 300,000 tested, 1.8% active; AID 540276; calls by dose curve; tested in HEK293 cells; note: potency is the fitted concentration of half-maximal effect
# HCMV antiviral – inhibitors of human cytomegalovirus; HFF cells, HCMV-luciferase reporter, 72 h; active compounds read low; activity change, negative = inhibition, % at 57.5 µM; 410,000 tested, 4.5% active; in the data active = activity change below about -60%; inconclusive = no clear call, values can overlap the other calls; inactive = above about -39%
#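 Two-dose cell screen: HFF monolayers treated with compounds and infected with luciferase-expressing HCMV at 1 PFU/cell, 72 h at 37C, then lysed for luciferase measurement.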
# Numbers without * were called inactive; ? = inconclusive; nt = no result given; ! = a repeat was not active; [ ] = another dose, or the depositor's remark. % is set by controls: 0 for no effect and ±100 for the full control effect.
SMILES,FMDV antiviral,Lassa entry inh,Marburg entry inh,HCMV antiviral
CC(=O)c1ccc(NC(=S)Nc2ccc3cn[nH]c3c2)cc1,27%,-30%,10%[14.2 µM],-68*
CCOC(=O)N1CCN(C(=O)N2CCOCC2)CC1,-1%,21%,8%,2
CNc1nnc(-c2cc3cc(Cl)ccc3oc2=O)s1,45%,?,1%,71
COc1cc(OC)c(OC)cc1CNC(=O)c1cc(S(=O)(=O)N(C)c2ccccc2OC)ccc1C,28µM*,nt,nt,-25
COc1ccc(CNc2nc3ccccc3n2CCN2CCCCC2)cc1,-6%,-9%[46.1 µM],?,-7
Cc1nc2c(cnn2-c2ccccc2Cl)c(=O)n1-c1ccc(N2CCC(C)CC2)cc1,-21%,?,?,-63*
Fc1ccccc1CNc1ncnc2sccc12,?,-28%[46.1 µM],?,-15
CCCOc1ccc(C(=O)NC(=S)NNC(=O)c2c(-c3ccccc3)noc2C)cc1,-1%,nt,nt,25
Cc1cc(C=O)c(C)n1-c1ccc(N2CCCCC2)c([N+](=O)[O-])c1,?,?,?,-25
CCc1ccccc1N=C1S/C(=C/c2ccccc2OCC(=O)N2CCOCC2)C(=O)N1C,?,15µM*,-29%,-39
Cc1ccc(S(=O)(=O)N2C[C@@H]3CCCC[C@@H]3[C@@H](C)[C@H]2c2cn(Cc3ccccc3)c3ncccc23)cc1,-25%,nt,nt,-86*
CCCSc1nnc(NC(=O)Nc2ccc(C)cc2)s1,2%,8%[46.1 µM],?,?
CCN(CC)C1=NC(=[N+](CC)CC)c2ccccc21,?,?,?,-103*
Cc1ccc(/C=C/C(=O)Nc2ccccc2C(N)=O)o1,44%,16%[46.1 µM],?,88
CC1CCCC=CC2CC(OC(=O)CN(C)C)CC2C(O)C=CC(=O)O1 (configuration not stated),-18%,1.4µM*,?,-98*
CSc1ccc(-c2nc(CSCC(=O)NCCCN3CCOCC3)c(C)o2)cc1,-18%,7%,4%[46.1 µM],14
O=C1c2cccc(NCCCNCCO)c2C(=O)c2cccc(NCCCNCCO)c21,0%,-16%[46.1 µM],?,-98*
CCc1ccc(-c2cc(C(=O)Nc3c(C)n(C)n(-c4ccccc4)c3=O)c3ccccc3n2)s1,-6%,?,?,16
COC(=O)C1(CCSC)NC(c2ccc(O)cc2)C2C(=O)N(c3ccc4c(c3)OCCO4)C(=O)C21 (configuration not stated),-2%,-1%,7%,38
CCc1ccc(NC(=O)C[n+]2cc(-c3ccc(C)cc3)n3c2CCC3)cc1,?,nt,nt,19
CC(=O)Nc1ccc(NC2=C(Cl)C(=O)c3ccccc3C2=O)cc1,28µM*,?,?,-101*
CCCCS(=O)(=O)/C=C\C=C/S(=O)(=O)CCCC,?,11µM*,?,nt
CCOc1ccc(NC(=O)c2c(Nc3ccc(OC)cc3OC)sc(C(=O)c3ccc(Cl)cc3)c2N)cc1,-9%,-5%[46.1 µM],nt,-9
CCOC(=O)C1CCCN(S(=O)(=O)c2ccc(C)cc2)C1 (configuration not stated),0%,-6%,?,30
C#Cc1ccc([C@H]2C=C(C(=O)OCC=C)O[C@@H](OCC)[C@@H]2CCCO)cc1,-22%,nt,nt,5
SMILES,FMDV antiviral,Lassa entry inh,Marburg entry inh,HCMV antiviral
COc1ccccc1C(C(=O)NC1CCCCC1)N(C(=O)c1csnn1)C1CC1 (configuration not stated),25%,12%,-16%[46.1 µM],-27
CCCn1c(C(CO)Nc2nc(-c3cccc(Br)c3)cs2)nc2ccccc21 (configuration not stated),-15%,nt,nt,-18
O=C(COC(=O)c1ccco1)NNC(=O)c1ccc(Cl)cc1,27%,nt,nt,-10
CCCCc1c(CCC)c(=N)c2ccccc2n1C,?,?,?,-98*
COc1ccc(/C=N/NC(=O)Cc2cccs2)cc1,83%,nt,nt,79
CC(C)(C)C1CCC(C(=O)Nc2nccs2)CC1 (configuration not stated),41%,nt,nt,-27
CCC(C)N1C(=O)/C(=C/c2ccc3c(c2)CCN3CCCCl)C(=O)NC1=S (configuration not stated),32µM*,?,-9%,15
COC(=O)c1ccccc1NC(=O)CSc1nc(C)cc(C)n1,5%,-5%[46.1 µM],5%[46.1 µM],-35
Cc1cccc(COC[C@H](Cc2ccccc2)N2CCN(C(=O)c3cccc(Cl)c3)CCC2=O)c1,-17%,nt,nt,5
O=C(O)c1cccc(NS(=O)(=O)c2ccc(S(=O)(=O)N3CCOCC3)cc2)c1,-16%,nt,nt,-76*
CCc1c(C)nc(SCC(N)=O)c(C#N)c1C,nt,8%,8%,-64*
O=C(NCc1ccco1)C1CC(c2ccc(Cl)cc2)=NO1 (configuration not stated),20%,-4%[46.1 µM],-5%[46.1 µM],23
CCOCCOC(=O)c1[nH]c2c(c1C)C(=O)CC(c1cc(OC)c(OC)c(OC)c1)C2 (configuration not stated),28µM*,-17%,?,-62*
CC1CCC(NC(=O)c2ccc3c(c2)OCO3)CC1 (configuration not stated),-25%,3.5µM*,?,32
CCC(c1nnc(SCC(=O)Nc2ccc(Cl)cc2C(F)(F)F)n1C1CCCCC1)N(C)C (configuration not stated),-10%,13µM*,?,-36
C/C(=N\Nc1nc(C)cc(-c2ccccc2)n1)c1ccc(O)cc1,10%,nt,nt,-89*
CCOC(=O)c1cccc(NC(=O)COc2nsnc2N2CCOCC2)c1,25µM*,nt,?,-1
CN(C)S(=O)(=O)c1ccc(NC(=S)NC(=O)Cc2ccccc2)cc1,-17%,23%[46.1 µM],-1%[46.1 µM],-63*
CCC1CCCCN1CCCNC(=O)c1ccc2c(c1)N(Cc1cccc(Cl)c1)C(=O)c1ccccc1S2(=O)=O (configuration not stated),-13%,?,nt,-98*
Cc1cccc(N(Cc2cc(=O)[nH]c3ccccc23)C(=O)CCl)c1,20µM*,nt,nt,-96*
COc1ccc(C(O)c2ncc(-c3ccccc3)[nH]2)cc1 (configuration not stated),0%,nt,nt,28
C#CCOCCOCCOCCNc1nc(N2CCOCC2)nc(N2CCN(C(=O)[C@H](CCC(=O)O)n3cc([C@@H](N)CCCCN)nn3)CC2)n1,-4%,nt,nt,-1
COc1ccc(CCNC(=O)c2cc(Sc3cccc(Cl)c3)nc3ccccc23)cc1OC,?,?,nt,-84*
COc1cccc(CN2C(=O)C(C)N(C(=O)c3c(F)cccc3F)c3ccccc32)c1 (configuration not stated),28µM*,nt,nt,-83*
COc1ccc(NC(=O)c2ccc(NCCCN3CCOCC3)c([N+](=O)[O-])c2)cc1,-6%,7%,-17%,-1
SMILES,FMDV antiviral,Lassa entry inh,Marburg entry inh,HCMV antiviral
COc1cc(CNc2ncnc3c2ncn3[C@H]2CN(Cc3ccc(F)cc3)C[C@@H](CO)O2)cc(OC)c1OC,?,nt,nt,16
CCOC(=O)c1cnc(-c2ccccc2)nc1Oc1ccc(Cl)c(Cl)c1,-21%,8%,-13%,72
Cc1ccc(N(C(=O)CNC(=O)c2ccco2)C(C(=O)NC2CCCC2)c2ccncc2)cc1F (configuration not stated),-13%,0%,4%[46.1 µM],18
Cc1cc(C(=O)COC(=O)c2cc(O)c3ccccc3c2O)c(C)n1CC1CCCO1 (configuration not stated),-28%,7%,?,nt
O=c1c2ccccc2n2c(-c3cccc(F)c3)nnc2n1Cc1ccccc1,3%,3%[46.1 µM],-22%[46.1 µM],?
Cc1ccc(Nc2nc(N)nc(CCl)n2)c(C)c1,16%,nt,nt,-103*
